PubChem BioAssay (NCI)
The panel holds about 79,000 compounds, 15% with a hit somewhere; the sample as a whole holds those more often. Unmarked numbers belong to inactive results. Active and inactive are the calls of the source. Cut-off read from the data, not from the text of the source: active = growth inhibition above about 70%; inactive = the rest.

Key:
[1] = NCI Yeast Anticancer Drug Screen. Data for the rad50 strain (AID 155);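 note: 0% = growth of vehicle-only cultures of the same strain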; details: S. cerevisiae rad50 strain growth inhibition; at 50.0 µM; stronger effect = higher value
In short: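 DNA repair mutant yeast, compound exposure, growth read-out; inhibition is taken relative to vehicle.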

[2] = NCI Yeast Anticancer Drug Screen. Data for the mec2-1 strain (AID 157); details: S. cerevisiae mec2-1 strain, at 50.0 µM, stronger effect = higher value
In short: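 Cells of the genetically defined mec2-1 yeast strain are incubated with test compound. Inhibition of growth is calculated against vehicle-treated controls.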

[3] = NCI Yeast Anticancer Drug Screen. Data for the sgs1 mgt1 strain (AID 161);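 note: 0% = growth of cultures given vehicle only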; details: S. cerevisiae sgs1 mgt1 strain, at 50.0 µM, stronger effect = higher value
In short: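 Mutant yeast exposed to compound; growth scored against vehicle-only wells.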

[4] = NCI Yeast Anticancer Drug Screen. Data for the cln2 rad14 strain (AID 165);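 note: 0% = growth equal to vehicle treated cultures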; details: S. cerevisiae cln2 rad14 strain, at 50.0 µM, stronger effect = higher value
In short: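 The screen exposed genetically defined yeast (cln2 rad14) to test compounds and scored growth inhibition relative to vehicle-treated controls.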

[5] = NCI Yeast Anticancer Drug Screen. Data for the bub3 strain (AID 167); details: S. cerevisiae bub3 mutant strain, at 50.0 µM, stronger effect = higher value
In short: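 In this screen, a yeast mutant lacking normal mitotic checkpoint function is challenged with compound. Relative growth versus vehicle gives the inhibition value.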

[6] = NCI Yeast Anticancer Drug Screen. Data for the mlh1 rad18 strain (AID 175); details: S. cerevisiae mlh1 rad18 strain growth inhibition; at 50.0 µM; stronger effect = higher value
In short: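 Compound-treated yeast growth, normalised to vehicle controls. Strain bears defined DNA repair mutations.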

Compound | growth inhibition [1] [%] | growth inhibition [2] [%] | growth inhibition [3] [%] | growth inhibition [4] [%] | growth inhibition [5] [%] | growth inhibition [6]
COC(=O)C(Cc1c[nH]c2ccccc12)NC(=O)C(Cc1cnc[nH]1)NC(=O)C1CCC(=O)N1C(=O)OCc1ccccc1 (centres undefined) | -10.2 | -3.55 | -2 | -2.35 | -1.35 | -5.1%
CCOc1ccnc2c(OC)c(C)c3nc4ccccc4nc3c12 | 7.6 | -13.2 | -4.65 | 13.6 | -7.3 | 91% (active)
c1nnco1 | -4.2 | 0.75 | -2.5 | 5.5 | 6.85 | -18.2%
CC(C)(C)c1ccc(OS(=O)(=O)c2ccccc2)c(Cl)c1 | -8.25 | -1.15 | -1.55 | -14.1 | 1.5 | 0.85%
COc1cc(C)c2c([N+](=O)[O-])cc([N+](=O)[O-])c(OC)c2n1 | 12 | 17.9 | 4 | 3.85 | -10.2 | 7.05%
CCOC(=O)c1sc(C(=O)OCC)c2c1-c1cccc3cccc-2c13 | -35.6 | 13.1 | 4.35 | -48 | 15.1 | -9.95%
O=CNCC(O)c1ccc2c(c1)[nH]c1ccccc12 (centres undefined) | 30.6 | -16.2 | -1.45 | -10.3 | 19 | 47.4%
CCN(CC)C(=O)c1ccc(O)c(OC)c1 | 17.7 | 17 | 7.3 | 7.65 | -7.3 | -4.3%
Cc1c([N+](=O)[O-])cc2c(c1[N+](=O)[O-])C(C(C)C)CCC2(C)C (centres undefined) | -1.5 | -25.2 | 9.65 | 29.2 | -40.4 | -5%
O=C(O)c1ccccc1C(=O)c1ccccn1 | -4 | -31.8 | -5.9 | 10.6 | -17.2 | -15.2%
O=C(CCC(=O)Nc1ccc(Cl)c(Cl)c1)CC(=O)c1ccc(F)cc1 | -17.4 | -9.4 | 14.4 | 4.3 | 19.1 | -1.65%
CNC(=O)Sc1ccc(C)c([N+](C)(C)C)c1 | 10.1 | 5.6 | 9 | -9.6 | 18.1 | 18.5%
N/C=N/O | 19.9 | 4.35 | 16.6 | 18.2 | 18.8 | 22.7%
CN(C)c1ccc(/C=C/c2ccnc3c(N)cccc23)cc1 | -3.95 | -8.85 | -14.4 | -12.8 | -10.9 | 3.8%
COc1cc2c(cc1OC)C(Cc1ccccc1CCCl)=NCC2 | 15.1 | 8.65 | -31.8 | -1.8 | -24.7 | 2.45%
S=c1[nH]c2ccccc2nc1NCc1ccccc1 | -1.55 | 2.75 | 2.15 | -19.8 | 10.1 | 2.3%
O=C(O)CCSc1ccccc1 | 25.2 | -23.4 | -13.8 | -73 | -3.45 | 20.1%
CS(=O)CCN=Cc1ccc(N=Nc2ccc(O)cc2)cc1 (centres undefined) | 5.8 | 1.65 | -0.85 | -33.4 | 13.5 | 2.65%
C[N+](C)(C)CC(=O)N/N=C(/Cc1nc2c3c(ccc2[nH]c1=O)C(=O)c1ccccc1C3=O)C(=O)Nc1ccc(Cl)c(Cl)c1 | 1.05 | -6.8 | -7.8 | 18.8 | 7.5 | 30.9%
Nc1nc(C2CCCCC2)cc(=O)[nH]1 | 1.2 | 9 | -4.3 | -25.1 | 5.5 | -0.65%

Compound | growth inhibition [1] [%] | growth inhibition [2] [%] | growth inhibition [3] [%] | growth inhibition [4] [%] | growth inhibition [5] [%] | growth inhibition [6]
CS(=O)(=O)OCC(CCl)(CCl)CCl | -4.5 | 0.55 | 0.15 | 3.2 | -3.45 | -0.8%
CC(=O)OCCCC1CO1 (centres undefined) | 14.9 | -13.7 | -1.4 | 3.15 | -14.2 | 10.6%
NC(=O)c1cccc[n+]1[O-] | -6.25 | 7.25 | -12.6 | 6.05 | 19.6 | 1.3%
CCC1(COC(NC(=O)c2ccccc2)(C(F)(F)F)C(F)(F)F)COC1 | -14.2 | -1.9 | -32.2 | 14.1 | -24.2 | 7.05%
c1csc(C2Nc3ccccc3N2)c1 | 17.6 | -4.1 | 25.6 | 15.2 | 0.5 | 20.4%
NC(=O)c1ncn(C2CCC(CP(=O)(O)O)C2)c1N (centres undefined) | -7.45 | -14.1 | -9.55 | -28.4 | -7 | 5.8%
CNC(=O)CCC(=O)O | -7.25 | -20.2 | -7.5 | -2.7 | -23.4 | -8.45%
CN(C)C(=O)NC(=S)N(C)C | -4.05 | -10.3 | -9.85 | -13.2 | 4.05 | 4.95%
CC(C)(C)CC(C)(C)NCc1ccccc1 | 22.9 | -5.55 | 2.5 | 0.2 | 2.5 | 18.3%
O=C(NO)/C(CC(=O)c1ccccc1O)=N\O | -5.4 | -21.6 | -11.2 | -2.05 | -4.15 | -7.75%
CCC1C[N+]2(C)CCc3cc(OC)c(OC)cc3C2CC1=O (centres undefined) | -10.2 | 1.25 | 12.8 | 19.9 | 1.35 | 7%
OC1COCCC(O)(CNCc2ccccc2)C1O (centres undefined) | 7.4 | 16.6 | -3.95 | 8.15 | -6.95 | -9.1%
NCC(=O)NC1(C(=O)NCC(=O)O)CCCC1 | -2.45 | -2.2 | -20.9 | -13.9 | 6.5 | 1.3%
COC(=O)C1CCC(=O)CC1 | -1 | -0.35 | -9.9 | -19.9 | 2.4 | -3.15%
CN(Cc1ccccc1)c1ccc(C(=O)O)cc1 | -2.65 | 2.3 | -5.55 | -19 | -23.6 | 7%
Cc1ccc(NC(=O)NC23CC4CC(CC(F)(C4)C2)C3)cc1 | 20.1 | 4.45 | -34 | 0.25 | -3.65 | -12.3%
CCOC(=O)C(Cl)C(C)(O)c1ccccc1 (centres undefined) | 11.2 | -3.65 | 11.9 | -46.7 | 5.8 | 17.8%
CCOC(=O)C(/C(=N\NC(=O)OC)C(=O)Nc1cc(OC)ccc1OC)c1cnc2ccccc2n1 (centres undefined) | -6.15 | -2.75 | -45.4 | 18.8 | 15.4 | 0.7%
CC(C)(C)N=c1n(C(C)(C)C)oc(=O)n1C(C)(C)C | -11.8 | -34 | -25.1 | -2.95 | -27.9 | -11.9%
